Columns and labels:
Test in all cases: log2 ratio of Biotin-Ahx-Ub-VS probe labelling (fragment/DMSO); higher = less target engagement (more negative = stronger competition), active = hit call of the paper (q ≤ 0.05, log2 ratio ≤ -1)
Details in all cases: compound concentration: 200 uM; treatment time: 3 h
USP34 = USP34 (UniProt Q70CQ2)
Method in brief: (§1)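 HEK293T lysate (495 µg per sample, in Tris/CHAPS/IGEPAL buffer with protease inhibitors) was exposed in triplicate for 3 h to fragment at 200 µM or to vehicle, then to Biotin-Ahx-Ub-VS at 0.5 µM final for 1 h. Labelled DUBs were enriched on NeutrAvidin, digested with LysC and trypsin, and analysed by diaPASEF LC-MS/MS. Spectronaut label-free quantities were normalised to the global median, and values are average log2 ratios of fragment over vehicle from an unpaired t-test. Only proteins with ≥2 unique peptides were used.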

USP36 = target: T1, USP36 (UniProt Q9P275)
T1 sequence (whole entry): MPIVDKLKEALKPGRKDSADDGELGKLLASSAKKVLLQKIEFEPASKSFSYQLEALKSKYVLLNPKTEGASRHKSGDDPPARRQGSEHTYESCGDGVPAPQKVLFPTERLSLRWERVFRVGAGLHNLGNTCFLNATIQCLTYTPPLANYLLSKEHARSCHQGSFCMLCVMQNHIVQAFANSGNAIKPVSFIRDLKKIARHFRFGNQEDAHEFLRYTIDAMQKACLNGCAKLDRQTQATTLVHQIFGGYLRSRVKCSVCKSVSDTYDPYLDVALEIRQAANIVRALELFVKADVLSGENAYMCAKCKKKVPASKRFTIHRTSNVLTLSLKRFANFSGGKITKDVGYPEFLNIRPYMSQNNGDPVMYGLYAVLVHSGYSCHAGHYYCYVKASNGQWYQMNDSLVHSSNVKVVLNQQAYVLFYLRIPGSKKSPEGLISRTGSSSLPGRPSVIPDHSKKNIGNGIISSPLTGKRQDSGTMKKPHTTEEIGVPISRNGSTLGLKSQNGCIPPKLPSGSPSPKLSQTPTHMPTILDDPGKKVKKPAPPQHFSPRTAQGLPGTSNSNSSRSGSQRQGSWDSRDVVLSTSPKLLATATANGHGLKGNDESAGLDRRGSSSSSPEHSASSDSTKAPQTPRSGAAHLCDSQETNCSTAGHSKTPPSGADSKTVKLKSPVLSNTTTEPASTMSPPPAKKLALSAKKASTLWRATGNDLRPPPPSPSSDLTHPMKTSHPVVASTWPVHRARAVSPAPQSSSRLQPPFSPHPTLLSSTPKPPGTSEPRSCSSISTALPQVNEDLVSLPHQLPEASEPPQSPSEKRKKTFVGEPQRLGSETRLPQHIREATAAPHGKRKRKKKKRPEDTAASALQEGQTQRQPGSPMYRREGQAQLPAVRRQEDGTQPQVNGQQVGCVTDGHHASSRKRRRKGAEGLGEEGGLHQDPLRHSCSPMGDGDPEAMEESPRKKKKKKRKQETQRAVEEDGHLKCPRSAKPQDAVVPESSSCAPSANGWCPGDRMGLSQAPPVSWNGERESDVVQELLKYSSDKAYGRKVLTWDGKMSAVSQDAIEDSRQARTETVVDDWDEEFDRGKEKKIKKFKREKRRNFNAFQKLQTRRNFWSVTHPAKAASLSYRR
Method in brief: as §1

USP38 = target: T2, USP38 (UniProt Q8NB14)
T2 sequence (whole entry): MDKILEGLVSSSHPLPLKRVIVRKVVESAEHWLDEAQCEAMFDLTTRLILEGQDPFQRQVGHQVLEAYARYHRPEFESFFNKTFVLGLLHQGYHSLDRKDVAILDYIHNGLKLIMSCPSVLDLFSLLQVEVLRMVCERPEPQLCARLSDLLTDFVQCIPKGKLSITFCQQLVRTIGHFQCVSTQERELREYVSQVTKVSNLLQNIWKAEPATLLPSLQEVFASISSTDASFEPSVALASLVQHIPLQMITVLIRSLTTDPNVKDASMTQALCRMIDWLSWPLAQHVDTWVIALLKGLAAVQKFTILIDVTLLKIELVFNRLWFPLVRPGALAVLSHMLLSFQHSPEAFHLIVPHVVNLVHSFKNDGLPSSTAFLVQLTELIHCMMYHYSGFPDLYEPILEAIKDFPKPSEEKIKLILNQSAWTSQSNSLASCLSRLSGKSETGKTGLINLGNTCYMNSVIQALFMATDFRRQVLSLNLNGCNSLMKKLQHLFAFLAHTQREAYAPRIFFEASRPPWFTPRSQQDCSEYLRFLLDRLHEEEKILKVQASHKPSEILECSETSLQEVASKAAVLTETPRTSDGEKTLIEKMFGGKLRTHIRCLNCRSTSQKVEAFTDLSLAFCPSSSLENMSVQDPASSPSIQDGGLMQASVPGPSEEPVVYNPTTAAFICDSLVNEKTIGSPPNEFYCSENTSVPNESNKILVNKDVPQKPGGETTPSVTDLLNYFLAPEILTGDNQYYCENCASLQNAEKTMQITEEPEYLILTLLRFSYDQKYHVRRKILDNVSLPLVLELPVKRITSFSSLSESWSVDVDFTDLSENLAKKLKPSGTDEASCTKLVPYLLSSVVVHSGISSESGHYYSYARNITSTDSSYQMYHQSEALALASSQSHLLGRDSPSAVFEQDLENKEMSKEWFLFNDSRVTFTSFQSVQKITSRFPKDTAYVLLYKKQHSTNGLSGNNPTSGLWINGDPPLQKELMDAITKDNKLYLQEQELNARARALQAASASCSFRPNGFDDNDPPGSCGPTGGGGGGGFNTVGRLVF
Method in brief: as §1

USP39 = target: T3, USP39 (UniProt Q53GS9)
T3 sequence (whole entry): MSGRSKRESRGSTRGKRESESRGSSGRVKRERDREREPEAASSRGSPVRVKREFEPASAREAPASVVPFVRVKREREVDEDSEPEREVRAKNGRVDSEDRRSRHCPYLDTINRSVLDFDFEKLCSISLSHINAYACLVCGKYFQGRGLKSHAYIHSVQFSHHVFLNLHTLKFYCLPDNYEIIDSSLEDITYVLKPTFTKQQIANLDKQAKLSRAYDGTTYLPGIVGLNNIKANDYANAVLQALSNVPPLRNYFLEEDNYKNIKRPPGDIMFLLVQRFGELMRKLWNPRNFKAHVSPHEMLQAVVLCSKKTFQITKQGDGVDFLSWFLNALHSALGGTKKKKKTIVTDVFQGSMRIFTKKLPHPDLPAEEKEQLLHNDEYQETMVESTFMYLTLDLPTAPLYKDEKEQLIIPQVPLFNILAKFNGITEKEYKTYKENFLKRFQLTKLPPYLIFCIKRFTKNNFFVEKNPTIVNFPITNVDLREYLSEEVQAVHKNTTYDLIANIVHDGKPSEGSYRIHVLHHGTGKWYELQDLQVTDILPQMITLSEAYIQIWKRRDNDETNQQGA
Method in brief: as §1

USP4 = target: T4, USP4 (UniProt Q13107)
T4 sequence (whole entry): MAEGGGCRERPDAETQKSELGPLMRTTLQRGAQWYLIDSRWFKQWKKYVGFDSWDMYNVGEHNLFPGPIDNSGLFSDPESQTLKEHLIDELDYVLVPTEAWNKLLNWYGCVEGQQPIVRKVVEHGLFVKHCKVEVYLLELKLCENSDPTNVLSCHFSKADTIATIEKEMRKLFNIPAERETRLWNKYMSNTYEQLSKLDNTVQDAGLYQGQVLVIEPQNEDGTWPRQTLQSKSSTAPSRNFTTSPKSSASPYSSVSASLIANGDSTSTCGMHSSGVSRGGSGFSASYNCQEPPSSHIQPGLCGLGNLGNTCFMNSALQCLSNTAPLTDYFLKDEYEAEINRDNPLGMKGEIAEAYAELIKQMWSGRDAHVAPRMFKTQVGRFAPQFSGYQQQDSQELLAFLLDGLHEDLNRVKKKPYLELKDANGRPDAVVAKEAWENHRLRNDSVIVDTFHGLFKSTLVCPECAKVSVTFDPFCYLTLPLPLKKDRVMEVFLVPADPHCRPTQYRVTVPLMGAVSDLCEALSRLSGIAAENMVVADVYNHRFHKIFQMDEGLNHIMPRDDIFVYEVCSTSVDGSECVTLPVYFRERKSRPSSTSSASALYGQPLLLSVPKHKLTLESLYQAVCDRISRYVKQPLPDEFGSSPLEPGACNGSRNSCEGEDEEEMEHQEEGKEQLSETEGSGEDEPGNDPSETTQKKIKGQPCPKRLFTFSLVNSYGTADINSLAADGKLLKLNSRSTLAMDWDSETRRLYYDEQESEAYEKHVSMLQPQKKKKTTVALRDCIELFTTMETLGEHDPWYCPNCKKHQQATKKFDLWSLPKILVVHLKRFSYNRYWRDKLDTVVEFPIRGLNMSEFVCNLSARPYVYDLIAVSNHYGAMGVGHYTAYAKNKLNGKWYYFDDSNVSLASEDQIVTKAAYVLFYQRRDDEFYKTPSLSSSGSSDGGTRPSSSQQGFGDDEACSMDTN
Method in brief: as §1

Measured: log2 ratio of Biotin-Ahx-Ub-VS probe labelling

Chain of USP34 (Q70CQ2 whole entry, the tested form may be a part): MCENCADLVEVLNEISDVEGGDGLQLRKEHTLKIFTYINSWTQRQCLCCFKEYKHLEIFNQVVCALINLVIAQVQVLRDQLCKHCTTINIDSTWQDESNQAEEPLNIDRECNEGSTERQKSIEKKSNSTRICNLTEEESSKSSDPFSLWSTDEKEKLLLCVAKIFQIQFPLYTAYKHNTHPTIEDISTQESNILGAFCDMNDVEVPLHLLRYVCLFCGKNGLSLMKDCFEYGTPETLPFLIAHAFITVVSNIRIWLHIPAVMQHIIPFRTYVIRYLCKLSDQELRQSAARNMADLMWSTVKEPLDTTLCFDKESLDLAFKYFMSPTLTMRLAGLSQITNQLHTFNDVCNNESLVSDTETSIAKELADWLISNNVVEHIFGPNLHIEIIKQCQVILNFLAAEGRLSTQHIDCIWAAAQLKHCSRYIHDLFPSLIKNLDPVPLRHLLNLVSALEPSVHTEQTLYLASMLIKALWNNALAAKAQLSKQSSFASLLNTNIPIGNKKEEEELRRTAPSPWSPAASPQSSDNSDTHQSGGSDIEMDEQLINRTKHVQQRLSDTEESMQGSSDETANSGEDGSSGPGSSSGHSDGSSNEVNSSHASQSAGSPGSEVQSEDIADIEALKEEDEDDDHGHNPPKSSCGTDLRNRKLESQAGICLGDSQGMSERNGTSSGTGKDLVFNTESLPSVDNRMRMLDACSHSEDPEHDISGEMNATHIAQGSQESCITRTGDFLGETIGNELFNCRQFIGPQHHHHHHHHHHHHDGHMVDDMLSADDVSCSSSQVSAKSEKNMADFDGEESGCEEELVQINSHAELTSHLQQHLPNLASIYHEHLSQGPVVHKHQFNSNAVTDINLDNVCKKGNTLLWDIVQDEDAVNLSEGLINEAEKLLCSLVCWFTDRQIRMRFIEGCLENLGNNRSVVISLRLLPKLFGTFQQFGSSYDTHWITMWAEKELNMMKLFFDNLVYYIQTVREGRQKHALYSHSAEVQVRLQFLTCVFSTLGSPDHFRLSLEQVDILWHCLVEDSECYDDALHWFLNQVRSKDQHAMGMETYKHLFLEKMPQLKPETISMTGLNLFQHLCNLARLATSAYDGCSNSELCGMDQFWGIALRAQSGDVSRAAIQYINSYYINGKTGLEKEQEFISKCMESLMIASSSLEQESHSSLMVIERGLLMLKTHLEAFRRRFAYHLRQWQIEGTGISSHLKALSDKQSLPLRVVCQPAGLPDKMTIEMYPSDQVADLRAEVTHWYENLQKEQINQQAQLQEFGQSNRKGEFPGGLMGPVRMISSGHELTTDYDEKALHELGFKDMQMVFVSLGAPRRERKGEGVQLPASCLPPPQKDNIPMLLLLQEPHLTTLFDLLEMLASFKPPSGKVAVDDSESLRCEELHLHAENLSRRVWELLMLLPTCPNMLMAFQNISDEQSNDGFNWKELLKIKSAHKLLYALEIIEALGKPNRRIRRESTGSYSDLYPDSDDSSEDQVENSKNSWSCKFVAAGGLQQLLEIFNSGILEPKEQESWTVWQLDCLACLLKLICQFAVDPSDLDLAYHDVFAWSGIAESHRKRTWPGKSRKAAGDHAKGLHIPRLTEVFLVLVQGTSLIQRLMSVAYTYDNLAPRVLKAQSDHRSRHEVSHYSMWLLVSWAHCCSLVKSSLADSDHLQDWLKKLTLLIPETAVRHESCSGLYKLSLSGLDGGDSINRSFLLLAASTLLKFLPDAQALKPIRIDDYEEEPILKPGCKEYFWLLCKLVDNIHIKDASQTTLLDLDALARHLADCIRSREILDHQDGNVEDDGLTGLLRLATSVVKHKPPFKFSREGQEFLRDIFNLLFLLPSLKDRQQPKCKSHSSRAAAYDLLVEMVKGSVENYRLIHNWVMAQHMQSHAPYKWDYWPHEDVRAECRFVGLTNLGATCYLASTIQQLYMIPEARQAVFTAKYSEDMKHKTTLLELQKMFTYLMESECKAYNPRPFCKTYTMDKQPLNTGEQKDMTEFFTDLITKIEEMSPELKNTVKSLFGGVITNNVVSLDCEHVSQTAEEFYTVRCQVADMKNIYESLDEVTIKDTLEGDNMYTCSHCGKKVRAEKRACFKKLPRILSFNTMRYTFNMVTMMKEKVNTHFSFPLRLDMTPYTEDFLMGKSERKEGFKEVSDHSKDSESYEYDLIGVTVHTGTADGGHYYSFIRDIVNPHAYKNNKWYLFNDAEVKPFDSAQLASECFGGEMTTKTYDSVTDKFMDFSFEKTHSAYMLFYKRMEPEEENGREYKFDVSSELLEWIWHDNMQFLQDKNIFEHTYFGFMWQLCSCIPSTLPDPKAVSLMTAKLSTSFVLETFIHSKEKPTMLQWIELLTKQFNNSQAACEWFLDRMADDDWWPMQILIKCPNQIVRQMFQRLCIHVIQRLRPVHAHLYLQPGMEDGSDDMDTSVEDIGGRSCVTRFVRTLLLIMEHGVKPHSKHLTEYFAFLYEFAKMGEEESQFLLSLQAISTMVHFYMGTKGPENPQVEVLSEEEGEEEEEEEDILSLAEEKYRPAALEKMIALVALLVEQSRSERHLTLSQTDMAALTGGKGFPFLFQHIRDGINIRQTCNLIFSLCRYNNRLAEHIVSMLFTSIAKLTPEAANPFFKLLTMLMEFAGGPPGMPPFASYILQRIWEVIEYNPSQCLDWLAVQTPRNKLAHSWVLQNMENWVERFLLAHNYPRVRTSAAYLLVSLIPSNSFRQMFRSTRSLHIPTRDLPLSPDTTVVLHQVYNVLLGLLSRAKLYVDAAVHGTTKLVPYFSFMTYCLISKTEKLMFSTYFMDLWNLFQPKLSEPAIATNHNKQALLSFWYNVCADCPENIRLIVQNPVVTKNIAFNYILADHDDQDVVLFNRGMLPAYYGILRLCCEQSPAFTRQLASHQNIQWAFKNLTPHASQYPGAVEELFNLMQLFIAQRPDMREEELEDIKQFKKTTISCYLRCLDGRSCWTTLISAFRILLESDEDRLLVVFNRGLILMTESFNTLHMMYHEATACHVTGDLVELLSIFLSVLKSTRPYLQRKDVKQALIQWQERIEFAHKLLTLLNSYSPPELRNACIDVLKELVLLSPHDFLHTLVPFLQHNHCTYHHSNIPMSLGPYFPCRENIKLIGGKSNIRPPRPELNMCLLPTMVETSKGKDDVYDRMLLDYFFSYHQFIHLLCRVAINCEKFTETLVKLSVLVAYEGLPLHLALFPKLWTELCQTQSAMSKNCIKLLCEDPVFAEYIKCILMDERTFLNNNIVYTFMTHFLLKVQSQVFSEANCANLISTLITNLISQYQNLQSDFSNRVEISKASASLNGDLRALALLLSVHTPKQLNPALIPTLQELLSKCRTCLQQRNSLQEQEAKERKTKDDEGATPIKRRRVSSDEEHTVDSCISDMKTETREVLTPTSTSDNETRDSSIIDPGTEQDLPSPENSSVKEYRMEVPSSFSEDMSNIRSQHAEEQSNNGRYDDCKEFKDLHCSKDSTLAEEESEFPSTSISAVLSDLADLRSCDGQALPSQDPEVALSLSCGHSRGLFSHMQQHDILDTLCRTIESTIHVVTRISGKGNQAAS

Cc1cccc(NC(=O)CCl)c1C
inactive: USP34 -0.304 | USP36 -0.363 | USP38 -0.389 | USP39 -0.513 | USP4 -0.269
